# An excerpt weighted towards active compounds, which were near 19% of everything screened.
# HT1080 IDH1KD tx – qHTS for induction of synthetic lethality in tumor cells producing 2HG: qHTS for the HT-1080-IDH1KD cell line; 360,000 tested, 2% active; Potency, µM (top dose mostly 46.1 µM), without a hit: top-dose activity, negative = toxicity, usual class: cytotoxic; HT-1080 IDH1 knockdown viability, ATP luminescence, 48 h; AID 686971, 2013;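 also: potency is read from the fitted curve at half-maximal effect; 0% = DMSO wells and -100% = cell-free medium wells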
#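 Luminescent ATP read-out (CellTiter-Glo, 10 min at room temperature) after 48 h compound exposure at 37 °C gave viability of IDH1-knockdown HT-1080 cells. Activity was normalised to DMSO and cell-free wells, then fitted as concentration-response curves.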
# HT1080NT lethal – qHTS for induction of synthetic lethality in tumor cells producing 2HG: qHTS for the HT-1080-NT fibrosarcoma cell line. HT-1080-NT fibrosarcoma viability, CellTiter-Glo ATP luminescence, 48 h. Potency, µM (doses to about 46.1 µM), without a hit: top-dose activity, negative = less viability, usual class: cytotoxic. 360,000 tested, 1.6% active. AID 686970, 2013;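 also: NT is the 2HG producing partner of a matched IDH1 knockdown line; potency is read from the fitted curve at half-maximal effect; 0% = DMSO-treated cells and -100% = media-only wells without cells; nearly all actives have a fitted effect of over 55% in size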
#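 Luminescent CellTiter-Glo readout after 48 hours of compound exposure at 37 degrees C defined viability of HT-1080-NT cells. Activity was normalized to DMSO wells and cell-free media wells; concentration-response curves were fitted and assigned curve classes.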
# DT40 TDP1 no CPT – qHTS for Inhibitors of human tyrosyl-DNA phosphodiesterase 1 (TDP1): qHTS in cells in absence of CPT | DT40 Tdp1-/- hTDP1 cells, no CPT, ATP luminescence, 48 h | Potency, µM (highest dose often 46.2 µM), without a hit: at the top dose activity change, negative = growth inhibition, most hits filed as inhibitors | 420,000 tested, 15% active | AID 686978, 2013; also: potency is read from the fitted curve at half-maximal effect; nearly all actives have a fitted effect of over 55% in size
#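 A cellular qHTS used chicken DT40 cells lacking endogenous Tdp1 but carrying stably transfected human TDP1. Compounds were applied without camptothecin, and cell growth kinetics were judged by ATP-dependent luminescence after ≥48 hr.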
# IL1B secr inh – qHTS for Inhibitors of Inflammasome Signaling: IL-1-beta AlphaLISA Primary Screen | activity change, % at 57.5 µM | THP-1 LPS/ATP IL-1B secretion, AlphaLISA, 16 h; active compounds read low | 360,000 tested, 4.7% active; in the data active = activity change below about -50%; inconclusive = mostly about -30% to -49%
#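 THP-1 cells pretreated 1 hr with compounds (up to 57.5 uM final), then stimulated with LPS (250 ng/mL final) plus ATP (1.25 mM final); secreted IL-1B measured by AlphaLISA after 16 hr, decreased signal indicating inhibition.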
# TDP1 cell CPT – qHTS for Inhibitors of human tyrosyl-DNA phosphodiesterase 1 (TDP1): qHTS in cells in presence of CPT | Potency, µM (highest dose often 46.2 µM), for inactives: at the top dose activity change, negative = growth inhibition, usual class: inhibitors | 420,000 tested, 12% active | chicken DT40 Tdp1-/-;hTDP1 cells + 20 nM CPT, ATP luminescence, 48 h; also: potency is read from the fitted curve at half-maximal effect; nearly all actives have a fitted effect of over 55% in size
#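 Cell growth measured by CellTiter-Glo luminescence after a minimum 48 h, 37 C compound exposure with 20 nM CPT in Tdp1-knockout DT40 cells stably expressing hTDP1, seeded 400/well; qHTS titration format.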
# ELG1 repair inh – qHTS screen for small molecules that inhibit ELG1-dependent DNA repair in human embryonic kidney (HEK293T) cells expressing luciferase-tagged ELG1 | Potency, µM (top dose mostly 46.1 µM), for the others: top-dose activity change, negative = inhibition, usual class: inhibitors | 330,000 tested, 2.3% active | HEK293T ELG1-luciferase reporter, luminescence, 16 h; DNA damage induced by 5-fluorouridine; also: potency is read from the fitted curve at half-maximal effect; nearly all actives have a fitted effect of over 55% in size
#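 Cells (2,000 per well) received 5-fluorouridine plus test compound or DMSO and were incubated 16 hr at 37 °C, 5% CO2. Luciferase activity was read by luminescence 30 min after ONE-Glo addition; signal suppression marked inhibition of damage-induced ELG1 function.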
# * = called active by the depositor; ? = inconclusive; . = no result given; ! = a repeat was not active. Unless noted, calls follow the shape of the dose curve; as a rule, active = well fitted curve in the direction sought with a large enough effect; inconclusive = small, poorly fitted or top-dose-only effect, or another doubt; inactive = no such curve, though single readings can be large; an effect the other way counts as inactive or inconclusive. Unless noted, % is scaled to controls: 0 for no effect and ±100 for the full control effect.
SMILES,HT1080 IDH1KD tx,HT1080NT lethal,DT40 TDP1 no CPT,IL1B secr inh,TDP1 cell CPT,ELG1 repair inh
CCOC(=O)N1CCC(N(CCN(C)C)C(=S)Nc2ccc(Oc3ccccc3)cc2)CC1,13.5%,2.3%,-22.8%,-89.1*,-8.9%,2.3%
Cc1c(C(=O)NCc2ccccc2Cl)sc2nc3n(c(=O)c12)CCCC3,.,.,23.1µM*,.,?,.
CCC(c1nnnn1Cc1ccc2c(c1)OCO2)N1CCN(c2ccc(OC)cc2)CC1 (stereo not given),-12.7%,-6.2%,?,?,25.9µM*,?
C/C(=N\NC(=O)c1ccccc1F)c1ccc2c(c1)Nc1ccccc1S2,?,-28.4%,23.1µM*,?,5.8µM*,?
COc1ccc2c(c1OC)C(=O)NC(C)=C(C(=O)OC(C)(C)C)C2O (stereo not given),-1.8%,9.9%,-1.2%,-63.1*,-3.0%,-0.9%
O=C(NCC1CC1)c1cccc2c1C(=O)c1ccc(-c3ccc(OC(F)(F)F)cc3)cc1S2(=O)=O,7.5%,0.0%,23.1µM*,15.0,13µM*,?
Cn1c(C=O)c(C#CC(C)(C)O)c2ccccc21,0.6%,4.4%,?,21.1,?,4.6%
Nn1cnnc1N/N=C/c1ccc(Cl)c([N+](=O)[O-])c1,20.6µM*,?,-20.1%,-14.8,-29.6%,-4.7%
O=C(/C=C/c1ccco1)NC(=S)Nc1cccc(-c2nc3ccccc3s2)c1,20.6µM*,23.1µM*,5.8µM*,33.7,4.61µM*,.
CC(=O)c1cccc(N(C(=O)CNC(=O)c2ccco2)C(C(=O)NC2CCCC2)c2ccncc2)c1 (stereo not given),1.2%,-3.1%,-17.9%,?,4.8%,10.1%
Cc1c(C(=O)N(C)C)sc2c1c(=O)n(-c1ccccc1C(F)(F)F)c(=O)n2Cc1cccc(F)c1,.,.,-22.6%,.,-20.3%,.
COc1cc2c3nnc(-c4ccc(F)cc4)c-3cn(Cc3ccc(F)cc3)c2cc1OC,?,-6.9%,2.59µM*,20.8,2.31µM*,?
COc1ccc(N2CCN(C(=O)Cn3cnc4nc5c(cc4c3=O)CCCC5)CC2)cc1,.,.,-25.1%,.,-5.2%,.
COC(=O)c1ccccc1NC(=O)c1nc(S(=O)(=O)Cc2ccccc2F)ncc1Cl,.,.,?,.,-11.1%,.
Cc1cc(C)c2cc(C#N)c(NCCNC(=O)c3ccncc3)nc2c1,26.7%,25.0%,-26.0%,-12.7,?,.
COc1cccc(NC(=S)N(Cc2cccc(Br)c2)CC2CCC(C(=O)O)CC2)c1 (stereo not given),-12.5%,?,-22.6%,-7.1,?,15.0%
CCOC(=O)Cn1cc(C(=O)c2ccco2)c2ccccc21,-1.3%,-11.9%,?,24.7,-14.8%,12.1%
CC1=C(CC(=O)c2ccc(Cl)cc2)C(=O)c2ccccc2C1=O,11.2µM*,?,16.4µM*,10.1,23.1µM*,?
COc1ccc(NC(=O)C(CC(C)C)NS(=O)(=O)c2ccc3c(c2)oc(=O)n3C)cc1Cl (stereo not given),.,.,-19.8%,.,-4.2%,.
OCC1(Cc2ccc(Cl)cc2)CCN(Cc2ccccc2F)CC1,?,?,?,-26.5,?,-8.9%
CC(C)(C)CNC(=O)c1cccc2c1C(=O)c1ccc(-c3cc4ccccc4o3)cc1S2(=O)=O,5.1%,0.0%,?,21.8,16.4µM*,?
Cn1cccc1C(=O)N1CCC[C@@]2(CCN(Cc3ccccc3)C2)C1,.,.,-18.5%,.,-5.5%,.
Cc1c(C(=O)N2CC3CCC2C3)sc2ncnc(NCCc3c[nH]c4ccccc34)c12 (stereo not given),.,.,23.1µM*,.,?,.
CC[n+]1c(C)sc2cc(C)ccc21,2.9%,-1.3%,3.66µM*,60.3,3.66µM*,7.6%
CN(C)c1ccc(-c2ccnc3c2CC(C)(C(=O)NCc2cccs2)O3)cc1 (stereo not given),?,?,13µM*,11.1,16.4µM*,.
SMILES,HT1080 IDH1KD tx,HT1080NT lethal,DT40 TDP1 no CPT,IL1B secr inh,TDP1 cell CPT,ELG1 repair inh
O=C(c1cc2ccccc2o1)N1CCOCC1,-1.8%,1.1%,8.1%,-16.1,1.0%,23.2%
N#CCc1c(C#N)c(N)nc(N2CCCC(CO)C2)c1C#N (stereo not given),6.0%,-1.1%,5.1%,46.5,0.3%,10.0%
CC(=O)Nc1cccc(C(=O)OC(C(=O)c2ccc(C)c(C)c2)c2ccccc2)c1 (stereo not given),-21.3%,-4.3%,16.4µM*,-7.6,16.4µM*,?
O=C(Nc1ccccc1O)c1ccc(NC(=O)C2CC2)cc1,?,?,11.6µM*,-6.0,11.6µM*,?
CCOC(=O)Cn1cc(/C=C/[N+](=O)[O-])c2ccccc21,?,?,23.1µM*,-50.7*,14.6µM*,-4.9%
CC(=O)Nc1cccc(Oc2ncnc3scc(-c4ccccc4)c23)c1,-15.6%,-28.7%,10.3µM*,-53.3*,?,-28.2%
Cn1c(=O)c2cc(NC(=O)Nc3ccccc3)ccc2n1Cc1ccccc1,?,-28.1%,?,-18.3,?,.
COc1cccc(-c2csc(N3CCN(C(=S)NCC(C)C)CC3)n2)c1,-11.3%,-12.0%,?,-24.1,18.4µM*,?
CCOc1ccc(-c2c(C)nn3c(C)c(C(=O)NCCc4ccccc4)cnc23)cc1OCC,.,.,5.17µM*,.,?,.
CCCCCCCN(c1ccccc1)[C@@H]1C[C@H]2CCCC(=O)N3CC[C@@H](C1)[C@@H]23,-26.3%,-28.8%,10.3µM*,-108.3*,11.6µM*,.
Cc1ccc(C)c(OCCn2cc(C(=O)O)c3ccccc32)c1,-5.6%,-23.7%,-18.0%,44.0,-21.9%,14.6%
COC(=O)[C@@]12C[C@@H](CC(=O)N3CCN(C(=O)c4ccco4)CC3)C(=O)N(Cc3cccc4ccccc34)C1=CCC(C)(C)C2,20.6µM*,?,18.4µM*,?,?,.
